Reference: the supplement of paper PMC11732987, “Enantioselective OTUD7B fragment discovery through chemoproteomics screening and high-throughput optimisation” (Communications Chemistry, 2025)

Tests used:
Assay in all cases: log2 ratio of Biotin-Ahx-Ub-VS probe labelling (fragment/DMSO); higher = less target engagement (more negative = stronger competition), active = hit call of the paper (q ≤ 0.05, log2 ratio ≤ -1)
Conditions in all cases: compound concentration: 200 uM; treatment time: 3 h
USP19 = target: T1, USP19 (UniProt O94966)
T1 sequence (whole entry): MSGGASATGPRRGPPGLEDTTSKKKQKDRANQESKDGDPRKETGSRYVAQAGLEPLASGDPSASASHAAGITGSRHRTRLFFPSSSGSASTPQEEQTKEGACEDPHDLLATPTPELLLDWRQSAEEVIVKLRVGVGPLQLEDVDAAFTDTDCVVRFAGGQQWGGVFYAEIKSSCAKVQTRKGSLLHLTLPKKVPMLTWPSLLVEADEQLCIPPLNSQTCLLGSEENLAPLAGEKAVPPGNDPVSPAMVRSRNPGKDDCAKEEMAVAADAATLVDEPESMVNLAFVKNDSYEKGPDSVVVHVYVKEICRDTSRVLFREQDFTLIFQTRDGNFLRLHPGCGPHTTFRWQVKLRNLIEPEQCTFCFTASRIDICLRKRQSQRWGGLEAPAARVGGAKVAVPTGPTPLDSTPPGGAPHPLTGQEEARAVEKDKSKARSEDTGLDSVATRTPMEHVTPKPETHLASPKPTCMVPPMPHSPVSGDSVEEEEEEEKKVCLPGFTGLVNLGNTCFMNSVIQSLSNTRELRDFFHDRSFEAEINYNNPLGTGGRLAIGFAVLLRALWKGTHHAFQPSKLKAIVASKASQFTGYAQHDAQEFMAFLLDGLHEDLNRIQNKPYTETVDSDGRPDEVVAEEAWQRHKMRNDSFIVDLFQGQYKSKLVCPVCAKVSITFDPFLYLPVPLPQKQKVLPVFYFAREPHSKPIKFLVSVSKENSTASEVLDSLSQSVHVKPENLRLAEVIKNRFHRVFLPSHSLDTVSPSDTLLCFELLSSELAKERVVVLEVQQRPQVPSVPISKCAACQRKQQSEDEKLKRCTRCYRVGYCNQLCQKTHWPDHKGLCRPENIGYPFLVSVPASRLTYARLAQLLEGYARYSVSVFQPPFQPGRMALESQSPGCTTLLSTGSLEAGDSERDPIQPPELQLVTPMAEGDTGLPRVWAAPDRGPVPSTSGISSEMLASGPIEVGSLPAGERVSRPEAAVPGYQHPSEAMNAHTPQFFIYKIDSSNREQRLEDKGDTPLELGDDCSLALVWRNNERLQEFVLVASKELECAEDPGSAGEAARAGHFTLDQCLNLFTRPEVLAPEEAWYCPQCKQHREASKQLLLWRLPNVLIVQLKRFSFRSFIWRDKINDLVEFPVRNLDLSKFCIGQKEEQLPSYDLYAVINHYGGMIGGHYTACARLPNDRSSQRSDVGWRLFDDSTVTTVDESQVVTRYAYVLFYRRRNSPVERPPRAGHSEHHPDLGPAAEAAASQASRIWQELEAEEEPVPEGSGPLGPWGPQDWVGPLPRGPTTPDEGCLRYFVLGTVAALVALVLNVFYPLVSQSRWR
Method in brief: (§1)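 Labelled DUBs from HEK293T lysate were NeutrAvidin-enriched, digested with LysC and trypsin, and run by diaPASEF LC-MS/MS. Before that, each 495 µg sample in Tris/CHAPS/IGEPAL buffer with protease inhibitors was treated in triplicate with fragment at 200 µM or vehicle for 3 h, then with Biotin-Ahx-Ub-VS at 0.5 µM final for 1 h. Values are average log2 ratios of fragment over vehicle by unpaired t-test, based on global-median-normalised Spectronaut label-free quantities from proteins with ≥2 unique peptides.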

USP24 = USP24 (UniProt Q9UPU5)
USP24, sequence (Q9UPU5 whole entry): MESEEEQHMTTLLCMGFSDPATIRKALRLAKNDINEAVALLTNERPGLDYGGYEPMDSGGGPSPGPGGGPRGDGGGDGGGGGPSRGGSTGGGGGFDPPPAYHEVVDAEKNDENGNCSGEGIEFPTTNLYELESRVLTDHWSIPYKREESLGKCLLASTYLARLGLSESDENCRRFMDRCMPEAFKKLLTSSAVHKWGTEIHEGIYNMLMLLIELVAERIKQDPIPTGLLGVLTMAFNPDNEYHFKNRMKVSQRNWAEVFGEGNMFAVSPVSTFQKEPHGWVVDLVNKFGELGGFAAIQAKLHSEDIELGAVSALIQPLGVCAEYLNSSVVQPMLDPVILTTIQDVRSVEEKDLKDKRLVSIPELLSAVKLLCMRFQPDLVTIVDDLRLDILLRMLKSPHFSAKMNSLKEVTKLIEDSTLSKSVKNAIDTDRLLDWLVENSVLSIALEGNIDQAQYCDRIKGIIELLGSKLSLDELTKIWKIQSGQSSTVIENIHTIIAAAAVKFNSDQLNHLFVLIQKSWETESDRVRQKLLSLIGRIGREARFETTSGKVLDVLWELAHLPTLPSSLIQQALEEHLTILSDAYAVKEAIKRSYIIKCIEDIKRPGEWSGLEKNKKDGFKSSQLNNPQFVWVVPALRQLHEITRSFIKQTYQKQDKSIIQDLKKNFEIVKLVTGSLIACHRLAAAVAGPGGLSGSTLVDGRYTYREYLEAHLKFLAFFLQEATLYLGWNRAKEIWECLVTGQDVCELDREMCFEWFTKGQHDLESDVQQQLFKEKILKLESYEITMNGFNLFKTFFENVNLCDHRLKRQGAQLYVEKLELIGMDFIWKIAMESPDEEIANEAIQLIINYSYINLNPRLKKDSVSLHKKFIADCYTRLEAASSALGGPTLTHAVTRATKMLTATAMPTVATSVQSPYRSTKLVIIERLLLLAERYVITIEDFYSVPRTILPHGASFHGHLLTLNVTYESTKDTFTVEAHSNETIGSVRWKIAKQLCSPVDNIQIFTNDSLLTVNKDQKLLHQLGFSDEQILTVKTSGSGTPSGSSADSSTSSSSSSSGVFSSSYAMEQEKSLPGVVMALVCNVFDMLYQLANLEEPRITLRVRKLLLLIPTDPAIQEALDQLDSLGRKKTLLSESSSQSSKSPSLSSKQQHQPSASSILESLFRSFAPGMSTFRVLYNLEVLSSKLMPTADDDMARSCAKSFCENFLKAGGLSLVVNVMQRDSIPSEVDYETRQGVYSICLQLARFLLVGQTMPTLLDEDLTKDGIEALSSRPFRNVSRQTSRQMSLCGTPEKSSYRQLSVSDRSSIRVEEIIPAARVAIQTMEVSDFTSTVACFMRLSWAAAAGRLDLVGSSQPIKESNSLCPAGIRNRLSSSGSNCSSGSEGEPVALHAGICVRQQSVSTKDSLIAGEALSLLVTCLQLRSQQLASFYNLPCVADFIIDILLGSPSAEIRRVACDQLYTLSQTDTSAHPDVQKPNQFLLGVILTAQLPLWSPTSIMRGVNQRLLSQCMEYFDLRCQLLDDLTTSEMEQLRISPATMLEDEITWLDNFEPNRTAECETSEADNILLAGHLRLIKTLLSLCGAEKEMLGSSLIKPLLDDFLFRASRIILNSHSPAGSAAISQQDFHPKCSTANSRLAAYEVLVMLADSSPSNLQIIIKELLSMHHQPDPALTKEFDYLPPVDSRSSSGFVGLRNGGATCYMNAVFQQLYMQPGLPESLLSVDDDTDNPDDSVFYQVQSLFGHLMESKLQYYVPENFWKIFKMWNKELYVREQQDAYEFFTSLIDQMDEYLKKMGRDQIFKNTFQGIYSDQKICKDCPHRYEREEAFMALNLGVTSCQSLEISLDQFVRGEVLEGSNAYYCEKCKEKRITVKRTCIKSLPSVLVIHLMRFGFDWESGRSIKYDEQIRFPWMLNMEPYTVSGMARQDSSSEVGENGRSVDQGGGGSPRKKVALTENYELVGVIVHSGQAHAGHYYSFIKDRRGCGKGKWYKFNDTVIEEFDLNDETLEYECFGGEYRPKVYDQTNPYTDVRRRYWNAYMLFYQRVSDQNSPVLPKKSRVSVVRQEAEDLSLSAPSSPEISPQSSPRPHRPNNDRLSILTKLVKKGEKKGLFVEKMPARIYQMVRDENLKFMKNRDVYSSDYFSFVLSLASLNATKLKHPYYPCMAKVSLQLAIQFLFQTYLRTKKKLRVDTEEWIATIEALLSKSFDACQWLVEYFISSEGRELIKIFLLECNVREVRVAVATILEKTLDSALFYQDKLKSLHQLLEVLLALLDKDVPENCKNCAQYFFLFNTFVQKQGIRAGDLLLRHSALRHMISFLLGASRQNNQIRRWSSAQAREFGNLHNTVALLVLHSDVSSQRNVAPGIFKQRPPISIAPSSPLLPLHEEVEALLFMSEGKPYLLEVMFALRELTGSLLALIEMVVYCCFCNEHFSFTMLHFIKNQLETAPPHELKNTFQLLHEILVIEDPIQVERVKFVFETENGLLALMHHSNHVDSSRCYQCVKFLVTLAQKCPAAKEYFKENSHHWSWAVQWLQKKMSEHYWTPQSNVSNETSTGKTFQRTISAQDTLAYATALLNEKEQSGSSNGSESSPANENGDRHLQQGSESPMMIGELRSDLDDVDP
Method in brief: as §1

USP25 = target: T2, USP25 (UniProt Q9UHP3)
T2 sequence (whole entry): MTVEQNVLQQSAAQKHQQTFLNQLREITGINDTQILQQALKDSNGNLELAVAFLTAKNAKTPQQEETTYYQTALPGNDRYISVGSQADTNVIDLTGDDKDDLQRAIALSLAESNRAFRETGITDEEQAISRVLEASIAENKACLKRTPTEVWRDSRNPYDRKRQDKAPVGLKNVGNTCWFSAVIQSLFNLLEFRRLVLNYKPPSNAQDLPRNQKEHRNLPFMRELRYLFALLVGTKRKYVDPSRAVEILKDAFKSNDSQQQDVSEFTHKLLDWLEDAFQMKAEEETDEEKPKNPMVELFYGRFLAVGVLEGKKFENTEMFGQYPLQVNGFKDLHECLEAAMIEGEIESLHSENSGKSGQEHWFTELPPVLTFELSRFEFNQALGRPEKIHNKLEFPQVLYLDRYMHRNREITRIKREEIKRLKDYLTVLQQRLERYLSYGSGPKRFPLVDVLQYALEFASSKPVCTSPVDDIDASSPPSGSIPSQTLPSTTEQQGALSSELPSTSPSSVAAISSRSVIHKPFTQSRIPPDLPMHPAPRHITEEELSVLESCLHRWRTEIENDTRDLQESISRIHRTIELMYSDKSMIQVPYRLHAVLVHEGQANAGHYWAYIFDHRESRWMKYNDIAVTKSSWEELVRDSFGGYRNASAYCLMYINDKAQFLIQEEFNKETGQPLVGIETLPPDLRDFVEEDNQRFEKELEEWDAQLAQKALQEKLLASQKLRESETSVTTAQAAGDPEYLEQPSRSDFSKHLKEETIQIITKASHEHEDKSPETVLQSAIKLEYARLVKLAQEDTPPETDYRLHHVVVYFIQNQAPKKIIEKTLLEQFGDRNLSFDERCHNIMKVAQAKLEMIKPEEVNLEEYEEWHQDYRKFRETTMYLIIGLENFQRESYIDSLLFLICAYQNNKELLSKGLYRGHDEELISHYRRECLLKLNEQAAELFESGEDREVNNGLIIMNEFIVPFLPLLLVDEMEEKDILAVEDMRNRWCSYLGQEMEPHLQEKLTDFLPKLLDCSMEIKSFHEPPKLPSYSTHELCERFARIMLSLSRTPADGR
Method in brief: as §1

USP28 = target: T3, USP28 (UniProt Q96RU2)
T3 sequence (whole entry): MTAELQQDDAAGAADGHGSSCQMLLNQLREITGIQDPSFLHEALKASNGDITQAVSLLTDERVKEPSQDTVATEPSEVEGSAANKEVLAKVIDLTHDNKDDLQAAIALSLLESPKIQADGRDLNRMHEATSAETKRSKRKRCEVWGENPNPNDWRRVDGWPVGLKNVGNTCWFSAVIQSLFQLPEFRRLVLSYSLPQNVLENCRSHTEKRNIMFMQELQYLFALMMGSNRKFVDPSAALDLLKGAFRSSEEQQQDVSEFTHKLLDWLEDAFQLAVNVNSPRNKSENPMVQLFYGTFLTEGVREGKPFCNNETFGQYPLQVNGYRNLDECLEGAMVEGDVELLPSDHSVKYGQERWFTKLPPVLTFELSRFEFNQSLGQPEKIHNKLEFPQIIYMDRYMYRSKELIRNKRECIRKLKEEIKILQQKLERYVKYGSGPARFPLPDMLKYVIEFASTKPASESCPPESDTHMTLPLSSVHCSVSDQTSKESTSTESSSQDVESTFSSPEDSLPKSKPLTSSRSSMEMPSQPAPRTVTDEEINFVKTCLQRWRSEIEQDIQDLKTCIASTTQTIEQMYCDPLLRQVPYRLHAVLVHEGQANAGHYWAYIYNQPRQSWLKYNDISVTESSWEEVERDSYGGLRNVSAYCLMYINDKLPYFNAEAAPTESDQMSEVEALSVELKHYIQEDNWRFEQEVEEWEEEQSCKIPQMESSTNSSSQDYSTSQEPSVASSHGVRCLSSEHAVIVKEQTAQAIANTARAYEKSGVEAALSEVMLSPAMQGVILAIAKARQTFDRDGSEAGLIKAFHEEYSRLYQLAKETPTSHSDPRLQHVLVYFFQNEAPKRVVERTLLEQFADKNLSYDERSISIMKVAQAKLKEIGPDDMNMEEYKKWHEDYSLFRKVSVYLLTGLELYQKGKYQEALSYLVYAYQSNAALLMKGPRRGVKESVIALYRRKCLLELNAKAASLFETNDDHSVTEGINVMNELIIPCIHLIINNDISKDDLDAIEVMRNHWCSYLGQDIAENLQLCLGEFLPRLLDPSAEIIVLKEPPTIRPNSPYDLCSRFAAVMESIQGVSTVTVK
Method in brief: as §1

Measured: log2 ratio of Biotin-Ahx-Ub-VS probe labelling

O=C(CCl)NC1CCC(C(F)(F)F)CC1 (centres undefined)
inactive: USP19 -0.155 | USP24 -0.771 | USP25 -0.322 | USP28 -0.705
